Measurements: the supplement of paper PMC4206467

What follows are compounds tested on Perkinsus marinus PRA240 (assay: ATP content (proliferation) relative to DMSO control; higher = more parasite growth (less inhibition)). Conditions: 20 µM; 4 days.
Experimental: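 Perkinsus marinus PRA240 trophozoites (2-5x10^6 cells/ml, 100 µl, 96-well) were exposed once to MMV Malaria Box compounds at 20 µM (0.1% DMSO) in triplicate. ATP content (ATPlite bioluminescence) was read at day 4 post-exposure and normalised to DMSO + cells control wells (100% activity). Compounds were identified by joining plate and well to the Malaria Box list.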

SMILES	ATP content
COc1cc(OC)cc(N2C(=O)N(Cc3ccc(C(C)(C)C)cc3)c3ccccc3S2(=O)=O)c1	130%
CCOc1ccccc1CN1CCc2nc3cc(C(C)(C)C)nn3c(O)c2C1	51.7%
CCOC(=O)c1cnc2ccc(OC)cc2c1Nc1ccc(N2CCN(C)CC2)cc1	106%
O=C(Nc1cccc(-c2nc3ccccc3[nH]2)c1)c1cccc(NC(=O)c2ccco2)c1	126%
COc1ccc(-c2cc(=O)oc3c4c(ccc23)OCN(Cc2ccc(F)cc2)C4)cc1	130%
COc1cccc(C2(C)Nc3ccccc3-c3nc4ccccc4n32)c1 (configuration not stated)	144%
O=C(Nc1ccsc1C(=O)NC1CCCCC1)c1ccc(F)cc1	90%
O=C(NC1CCN(Cc2ccccc2)CC1)c1cc(-c2ccncc2)nc2ccc(Cl)cc12	172%
COc1ccc(Nc2nc(NN=Cc3ccc(O)cc3)nc(Nc3ccc([N+](=O)[O-])cc3)n2)cc1	39.1%
CC(C)(C)c1ccc(C2CC3=Nc4ccccc4N(C(=O)c4ccccc4Cl)C(c4ccc(F)cc4)C3=C(O)C2)cc1 (configuration not stated)	129%
O=C(Nc1ccc(N2CCN(Cc3ccccc3)CC2)cc1)c1cccs1	86.8%
COc1ccc(C2c3ccc4ccccc4c3Oc3ncn(CCCn4ccnc4)c(=N)c32)cc1OC (configuration not stated)	121%
COc1ccc(CCN2C(=O)c3[nH]nc(-c4cc(Cl)c(C)cc4O)c3C2c2ccccc2F)cc1 (configuration not stated)	91.4%
CCOc1cc(Cl)c(C(C)NC(=O)c2cccc(OC)c2)cc1OCC (configuration not stated)	85.3%
CN1CCN(c2nc(Nc3ccc(O)cc3)nc3ccccc23)CC1	114%
O=C(NCc1ccco1)C1CCN(S(=O)(=O)c2ccc(Cl)cc2)CC1	89.8%
Oc1ccccc1CN1CCN(C(c2ccccc2)c2ccccc2)CC1	128%
O=C(Nc1ccccc1O)c1ccc(Oc2cccc(C(=O)Nc3ccccc3O)c2)cc1	30.4%
c1ccc2c(NCCc3c[nH]c4ccccc34)c3ccccc3nc2c1	179%

SMILES	ATP content
Cc1ccc(-c2cc(C(=O)Nc3ccc(S(=O)(=O)N4CCCCC4)cc3)[nH]n2)c(O)c1	104%
Cc1ccnc(NC(c2cccc(OCc3ccccc3)c2)c2ccc3cccnc3c2O)c1 (configuration not stated)	57.2%
OC(Cn1nnc2ccccc21)Cn1c2ccc(Br)cc2c2cc(Br)ccc21 (configuration not stated)	135%
COC(=O)c1ccc(C2C3=C(O)CC(c4ccc(F)cc4)CC3=Nc3ccccc3N2C(=O)c2ccccc2)cc1 (configuration not stated)	105%
O=C(CCc1ccccc1)c1ccccc1OCC(O)CN1CCCCC1 (configuration not stated)	62.3%
COc1ccc(CNC(=O)c2cc3c(=O)n4ccccc4nc3n(CCc3ccccc3)c2=N)cc1	107%
O=C(Cc1ccccc1)NC(c1ccc(Cl)cc1)c1c(O)ccc2ccccc12 (configuration not stated)	36%
Cc1cc(N(C)C)nc(Nc2ccc(NC(=O)Nc3ccccc3)cc2)n1	85.9%
COc1cc(-c2nc(-c3ccc(Sc4ccccc4)cc3)c(-c3ccccc3)[nH]2)cc(OC)c1O	78.3%
CC1CCN(Cc2c(O)ccc3cc(-c4nc5ccccc5s4)c(=O)oc23)CC1	124%
CCc1ccc(CNCC(O)c2ccccc2)cc1 (configuration not stated)	60.8%
CN(C)c1ccc(-c2nc3cc(N)ccc3[nH]2)cc1	0.856%
OC(CNCc1ccccc1)Cn1c2ccccc2c2ccccc21 (configuration not stated)	105%
CCOc1ccc(Nc2ccnc3cc(Cl)ccc23)cc1	55.2%
c1ccc(C2=Nc3ccccc3N=C(c3ccccc3)c3ccccc32)cc1	117%
OC1CCCCC1C1(NC(=S)Nc2ccccc2)CCCCC1 (configuration not stated)	127%
O=C(Nc1ccccc1O)c1ccc(-c2ccc(Cl)cc2Cl)o1	82.5%
OCCNc1nc(Nc2ccc(Cl)c(Cl)c2)nc2ccccc12	28.8%
